The full list was thinned out, with hits kept by preference.
NS1 inh = influenza NS1 inhibition. Potency, µM (top dose mostly 46.1 µM), for inactives: at the highest dose activity, positive = more growth. hit rate 0.4% among 270,000; calls by dose curve; further: actives are rising curves; nearly all actives have a fitted effect of over 50% in size
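Read-out: OD600 growth recovery of NS1-expressing budding yeast. Cells grown overnight at 30C in -URA glucose medium, washed, resuspended and diluted 1:100 in 2% galactose assay medium, pH 6.0. Same strain lacking NS1 served as positive control.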
Cruzain inh noDet = inhibitors of Trypanosoma cruzi cruzain without detergent. purified cruzain, Z-FR-AMC fluorescence, no detergent. hit rate 2.3% among 200,000. AID 1476. Potency, µM, without a hit: max response, negative = inhibition, actives largely listed as inhibitors;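 further: plate controls were enzyme without inhibitor for no effect and buffer without enzyme for full effect; nearly all actives have a fitted effect of over 40% in size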
Target sequence (P25779 123-467 limits assumed): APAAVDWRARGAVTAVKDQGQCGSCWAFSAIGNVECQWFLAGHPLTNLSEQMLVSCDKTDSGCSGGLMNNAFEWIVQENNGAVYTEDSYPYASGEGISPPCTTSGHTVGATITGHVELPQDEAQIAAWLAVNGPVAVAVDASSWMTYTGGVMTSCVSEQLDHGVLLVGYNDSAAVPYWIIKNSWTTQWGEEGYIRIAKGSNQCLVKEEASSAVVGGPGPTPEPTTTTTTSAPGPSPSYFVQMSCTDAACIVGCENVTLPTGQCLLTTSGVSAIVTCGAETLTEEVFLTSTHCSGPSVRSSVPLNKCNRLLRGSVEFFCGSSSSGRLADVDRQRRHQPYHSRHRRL
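Purified cruzain at 1.5 nM, pre-incubated 15 min with compound at room temperature in 100 mM sodium acetate pH 5.5, 5 mM DTT, 0.00005% Triton X-100. Reaction started with 2 uM Z-FR-AMC; AMC fluorescence increase over 60 s gives rate.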
Cruzain inh Det = cruzain (T. cruzi) inhibition with detergent; P25779; purified cruzain, Z-FR-AMC fluorescence, 0.01% Triton; Potency, µM, for the others: max response, negative = inhibition, actives largely listed as inhibitors; hit rate 0.43% among 200,000;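 further: plate controls were neutral wells for no effect and buffer without enzyme for full effect; nearly all actives have a fitted effect of over 40% in size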
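Cysteine protease activity tested under reducing, mildly acidic conditions (100 mM sodium acetate pH 5.5, 5 mM DTT) plus 0.01% Triton X-100. Cruzain 1.5 nM; substrate Z-FR-AMC 2 uM; 15 min compound preincubation at room temperature.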
* hit, by the source's call; ? = inconclusive; . = no result given. Unless noted, the call rests on the fitted dose curve; in most records, active means well fitted curve in the direction sought with a large enough effect; inconclusive means small, poorly fitted or top-dose-only effect, or another doubt; inactive means no such curve, though single readings can be large; an effect the other way counts as inactive or inconclusive. Potency means the concentration at half of the fitted maximal effect.

SMILES	NS1 inh	Cruzain inh noDet	Cruzain inh Det
COC(=O)NC(C(=O)OC)(C(=O)OC)c1ccccc1	.	3%	2%
Cc1cc(C)cc(C(=O)Oc2coc(CSc3nnc(NC(=O)C4CC4)s3)cc2=O)c1	4%	3%	-4%
COc1cc(OC)cc(C(=O)Nc2ccc(-c3nc4cc(C(C)C)ccc4o3)cc2)c1	.	13µM*	-2%
COc1cc(CCC(=O)NCc2ccc3c(c2)CCN3C(=O)c2ccc(F)cc2)cc(OC)c1OC	.	27%	4%
CN(c1ccccc1)S(=O)(=O)c1ccc(Cl)c(C(=O)Nc2ccc(-c3nc4ccccc4[nH]3)cc2)c1	9%	13µM*	-4%
COc1cc2oc(=O)c3c4c(cc5ccc(c1CCN(C)C)c2c53)OCO4	.	-17%	-6%
COc1ccc(OC)c(CCNC(=O)c2c(C)nn(-c3ccc(F)cc3)c2-n2cccc2)c1	.	30%	-7%
COC(=O)c1c(NC(=O)c2cc(=O)c3cc(C)cc(C)c3o2)sc2c1CCC2	.	-6%	-1%
O=C(CSc1nc2ccccc2c(=O)n1-c1ccc(F)cc1)Nc1ccc(N2CCOCC2)cc1	8%	7%	-2%
Cc1cccc(NC(=O)CSc2nc3c(oc4ccccc43)c(=O)n2C(C)C)c1	.	-25%	-4%
COC(=O)c1c(NC(=O)c2ccc(N(C)S(=O)(=O)c3ccc(C)cc3)cc2)sc2c1CCCC2	5%	4µM*	-4%
C#C[C@]1(O)CC[C@H]2[C@@H]3CCC4=CC(=O)CC[C@]4(C)[C@H]3CC[C@@]21C	1%	-13%	0%
COc1ccccc1NS(=O)(=O)c1ccc(N/N=C/c2c(C)nn(-c3ccccc3)c2N2CCCC2)c([N+](=O)[O-])c1	19%	3.2µM*	-1%
Cc1cc(C)c(C)c(S(=O)(=O)ON2C(=O)c3ccccc3C2=O)c1C	-47%	25µM*	20µM*
O=[N+]([O-])c1ccccc1N/N=C/c1c[nH]c2ccccc12	-3%	2%	-5%
COc1cccc(-c2nnc3sc(-c4ccccc4)nn23)c1	-9%	?	-8%
CC(C)(C[C@@]1(C)NC(=O)NC1=O)OCc1ccccc1	0%	1%	3%
Cc1ccc(-c2nsc3c(N4CCN(C(=O)c5ccco5)CC4)ncnc23)cc1	3.5µM*	?	-11%
O=C(Nc1ccc(Cl)cc1)[C@@H]1[C@@H]2C(=O)N(c3ccc(Cl)cc3)C(=O)[C@@H]2[C@H]2C=CC=NN21	11%	20µM*	-5%
O=C(Cn1c(=O)n(Cc2ccc3c(c2)OCO3)c(=O)c2ccccc21)Nc1cccc(Cl)c1	.	-24%	-5%
CCN(CC)CC[n+]1ccc2c(C)c3[nH]c4ccc(O)cc4c3c(C)c2c1	-37%	4%	5%
CCN(CC)C(=O)CSc1nc2ccccc2c(=O)n1-c1cccc(OC)c1	-2%	-1%	-2%
Nc1c(-c2nc(-c3ccccc3)no2)nnn1CC(=O)Nc1cccc(F)c1	.	32µM*	-26%
O=C(Nc1cc(C(F)(F)F)ccc1Cl)c1cnn(-c2ccccc2)c1-n1cccc1	.	-5%	-7%
C=CCOCC1CO1 (stereo not given)	.	-2%	8%
SMILES	NS1 inh	Cruzain inh noDet	Cruzain inh Det
Cc1ccc2c(c1[N+](=O)[O-])C(=O)c1ccccc1C2=O	.	2%	6%
CCCCn1c(=O)c2[nH]c(C34CC5CC(CC3C5)C4)nc2n(CCCO)c1=O	.	6%	-1%
Cc1ccc(S(=O)(=O)n2ccc(-c3ccc(OCc4c(F)cccc4Cl)cc3)n2)cc1	3%	32µM*	2%
COc1ccc(-c2csc(-n3ncc(-c4cccs4)c3N)n2)cc1	10%	1.6µM*	5%
O=C(Nc1ccc2nn(-c3ccccc3)nc2c1)c1ccc2c(c1)OCCO2	4%	?	-7%
CSCCC=O	.	-8%	0%
O=C(CSc1ccc(Cl)cc1)Nc1ccc(NC(=O)c2ccco2)cc1	29%	10µM*	4%
COc1cc(OC)c(NC(=O)c2c(C)nn(-c3ccc(C)cc3)c2-n2cccc2)cc1Cl	.	-10%	-1%
CCOC(=O)CCCN	-7%	6%	3%
O=C(/C=C/NNC(=O)c1ccccc1)c1ccc(Br)cc1	-104%	?	-8%

Screens: PubChem, National Center for Advancing Translational Sciences (NCATS)
